Assay in all cases: protein-binding microarray (PBM); PBM: ~300 nM protein, 6 mM HEPES pH 7.8, 80 mM KCl, 0.5 mM EDTA, 0.5 mM EGTA, 6% glycerol, 35 ng/ul poly-dIdC, 1% milk, 1 h, room temperature; Ap Aiptasia and Nv Nematostella (sea anemones) / Co Capsaspora / Aq Amphimedon (sponge) / Dm Drosophila / Hu human; RHD is the Rel homology domain; high values mean tight binding
Common to all, as to conditions: dsDNA, one strand shown

In one experiment the target is T1, GST-Ap-NF-kB RHD (Exaiptasia pallida (Aiptasia), UniProt A0A913YAJ5 2-422).
T1 sequence: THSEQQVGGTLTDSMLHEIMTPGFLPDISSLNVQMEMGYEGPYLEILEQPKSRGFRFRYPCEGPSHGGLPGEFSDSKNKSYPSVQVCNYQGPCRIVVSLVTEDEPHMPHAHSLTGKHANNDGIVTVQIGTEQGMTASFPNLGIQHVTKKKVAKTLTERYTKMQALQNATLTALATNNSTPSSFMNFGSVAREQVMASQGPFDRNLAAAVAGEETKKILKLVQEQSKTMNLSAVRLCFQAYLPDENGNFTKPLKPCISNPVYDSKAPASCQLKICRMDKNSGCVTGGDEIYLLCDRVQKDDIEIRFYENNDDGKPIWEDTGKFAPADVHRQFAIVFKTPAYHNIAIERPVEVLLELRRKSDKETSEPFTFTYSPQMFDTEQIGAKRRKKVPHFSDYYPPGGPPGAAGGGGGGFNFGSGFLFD

Experiment [1] addresses T2, GST-Nv-NF-kB (Cys allele) (Nematostella vectensis, UniProt E5G601 2-411).
T2 sequence: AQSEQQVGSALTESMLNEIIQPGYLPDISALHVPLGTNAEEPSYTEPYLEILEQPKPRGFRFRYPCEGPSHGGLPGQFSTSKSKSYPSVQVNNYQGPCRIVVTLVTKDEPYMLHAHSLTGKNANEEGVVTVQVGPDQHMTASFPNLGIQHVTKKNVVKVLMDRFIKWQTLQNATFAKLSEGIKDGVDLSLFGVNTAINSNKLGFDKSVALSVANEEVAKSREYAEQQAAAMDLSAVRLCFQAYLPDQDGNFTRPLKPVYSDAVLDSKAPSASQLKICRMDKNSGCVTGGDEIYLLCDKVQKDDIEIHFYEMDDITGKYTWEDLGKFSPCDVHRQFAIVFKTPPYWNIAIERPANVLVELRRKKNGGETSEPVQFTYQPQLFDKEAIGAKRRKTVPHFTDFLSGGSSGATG

For experiment [2], the target named is T3, GST-Nv-NF-kB (Ser allele) (Nematostella vectensis, UniProt A7UNT2 2-411).
T3 sequence: T2 sequence with Q21R, C66S, S207N, E215Q, V217A, E225K, A268E, D399E

In the next experiment the target is T4, GST-Co-NF-kB (Capsaspora owczarzaki, UniProt F1ARL5 200-546).
T4 sequence: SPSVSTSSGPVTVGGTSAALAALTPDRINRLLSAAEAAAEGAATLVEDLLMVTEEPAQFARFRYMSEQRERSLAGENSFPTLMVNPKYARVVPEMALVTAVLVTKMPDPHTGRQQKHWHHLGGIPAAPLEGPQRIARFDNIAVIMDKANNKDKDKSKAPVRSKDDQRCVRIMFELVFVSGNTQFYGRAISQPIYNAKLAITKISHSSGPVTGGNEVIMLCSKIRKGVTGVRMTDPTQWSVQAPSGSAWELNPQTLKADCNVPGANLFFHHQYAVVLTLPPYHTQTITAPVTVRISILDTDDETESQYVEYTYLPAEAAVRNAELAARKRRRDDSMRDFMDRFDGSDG

A further experiment addresses T5, GST-Dm-Relish (Drosophila melanogaster, UniProt Q94527 99-473).
T5 sequence: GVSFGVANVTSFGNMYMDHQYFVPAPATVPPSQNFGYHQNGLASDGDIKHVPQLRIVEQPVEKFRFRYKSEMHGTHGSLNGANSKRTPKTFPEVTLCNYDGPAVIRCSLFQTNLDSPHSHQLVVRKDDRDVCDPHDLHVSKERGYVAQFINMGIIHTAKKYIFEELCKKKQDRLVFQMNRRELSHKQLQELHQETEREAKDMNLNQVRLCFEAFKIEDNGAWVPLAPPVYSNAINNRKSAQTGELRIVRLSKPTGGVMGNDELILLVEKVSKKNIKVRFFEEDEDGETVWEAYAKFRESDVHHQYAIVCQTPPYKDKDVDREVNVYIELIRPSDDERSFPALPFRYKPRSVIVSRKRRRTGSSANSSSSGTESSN

The target of another experiment is T6, GST-Aq-NF-kB (Amphimedon queenslandica, UniProt A9Y5G7 2-389).
T6 sequence: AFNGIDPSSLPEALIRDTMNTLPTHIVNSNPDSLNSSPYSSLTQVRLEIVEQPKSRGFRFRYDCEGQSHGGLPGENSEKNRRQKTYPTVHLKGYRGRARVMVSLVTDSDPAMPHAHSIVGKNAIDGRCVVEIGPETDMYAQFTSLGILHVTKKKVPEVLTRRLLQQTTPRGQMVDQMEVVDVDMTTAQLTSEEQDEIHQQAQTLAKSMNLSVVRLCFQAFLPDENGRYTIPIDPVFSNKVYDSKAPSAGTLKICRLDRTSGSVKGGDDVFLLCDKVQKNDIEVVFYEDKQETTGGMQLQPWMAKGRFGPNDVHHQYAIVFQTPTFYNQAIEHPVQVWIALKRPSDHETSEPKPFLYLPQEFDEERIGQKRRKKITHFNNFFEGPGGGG

The target of a further experiment is GST-Hu-p50 (Homo sapiens, UniProt P19838 7-356).
GST-Hu-p50, sequence (P19838 7-356): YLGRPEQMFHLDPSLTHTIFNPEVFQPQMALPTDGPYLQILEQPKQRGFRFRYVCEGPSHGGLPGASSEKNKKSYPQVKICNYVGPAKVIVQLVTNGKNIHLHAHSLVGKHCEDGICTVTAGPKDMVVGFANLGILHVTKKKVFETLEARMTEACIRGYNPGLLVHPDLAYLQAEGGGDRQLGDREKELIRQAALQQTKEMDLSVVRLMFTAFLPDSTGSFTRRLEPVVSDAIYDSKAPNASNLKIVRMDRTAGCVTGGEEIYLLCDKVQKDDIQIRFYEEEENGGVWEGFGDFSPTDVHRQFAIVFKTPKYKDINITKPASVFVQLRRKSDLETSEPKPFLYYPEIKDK

Residue numbers refer to the chain shown, from its start.

In the case of “CCGATTAACATCAGGGGAGTTTATGATGTTAATCGGGTCTTGATTCGCTTGACGCTGCTG”, the binding signal with GST-Ap-NF-kB RHD came out at 8.25 z-score; in experiment [1], 6.72 z-score; in experiment [2], 7.68 z-score; in the experiment with GST-Co-NF-kB, 4.75 z-score; with GST-Dm-Relish, 6.12 z-score; with GST-Aq-NF-kB it was 6.08 z-score. In addition, the binding signal with GST-Hu-p50 was 5.95 z-score.

Turning to “CCGATTAACATCACGGGGAAAACTGATGTTAATCGGGTCTTGATTCGCTTGACGCTGCTG”, the binding signal with GST-Ap-NF-kB RHD was found to be 7.27 z-score; in experiment [1], 7.6 z-score; in experiment [2] it was 9.43 z-score; in the experiment with GST-Co-NF-kB it was 10.2 z-score; in the experiment with GST-Dm-Relish, 5.68 z-score; in the experiment with GST-Aq-NF-kB, 5.55 z-score. Moreover, the binding signal with GST-Hu-p50 was found to be 5.8 z-score.

With “CCGATTAACATCACGGTTTCCCCTGATGTTAATCGGGTCTTGATTCGCTTGACGCTGCTG”, the binding signal is 7.03 z-score with GST-Ap-NF-kB RHD; 7.64 z-score in experiment [1]; 9.99 z-score in experiment [2]; 7.67 z-score with GST-Co-NF-kB; 5.09 z-score in the experiment with GST-Dm-Relish; 5.42 z-score with GST-Aq-NF-kB. Besides, the binding signal in the experiment with GST-Hu-p50 was found to be 5.88 z-score.

For the sequence “CCGATTAACATCAATCTTCCCCCTGATGTTAATCGGGTCTTGATTCGCTTGACGCTGCTG”, the binding signal in the experiment with GST-Ap-NF-kB RHD came out at 5.77 z-score; in experiment [1], 6.99 z-score; in experiment [2] it was 7.73 z-score; with GST-Co-NF-kB, 9.37 z-score; in the experiment with GST-Dm-Relish, 4.07 z-score; with GST-Aq-NF-kB it was 6.23 z-score. Moreover, in the experiment with GST-Hu-p50, the binding signal is 6.3 z-score.

“CCGATTAACATCAGGGAAATCCCTGATGTTAATCGGGTCTTGATTCGCTTGACGCTGCTG”: the binding signal worked out at 9.75 z-score in the experiment with GST-Ap-NF-kB RHD; 11.4 z-score in experiment [1]; 9.68 z-score in experiment [2]; 4.02 z-score in the experiment with GST-Co-NF-kB; 10.3 z-score with GST-Dm-Relish; 10.9 z-score in the experiment with GST-Aq-NF-kB. The same sequence yielded a binding signal with GST-Hu-p50 of 7.17 z-score.

On to “CCGATTAACATCAGGATTTCCCCTGATGTTAATCGGGTCTTGATTCGCTTGACGCTGCTG”, for which the binding signal was 10 z-score with GST-Ap-NF-kB RHD; 11.1 z-score in experiment [1]; 11.4 z-score in experiment [2]; 7.55 z-score with GST-Co-NF-kB; 9.64 z-score with GST-Dm-Relish; 9.68 z-score with GST-Aq-NF-kB. In the experiment with GST-Hu-p50, this sequence yielded a binding signal of 7.53 z-score.

Regarding “CCGATTAACATCACGGGGGGTACTGATGTTAATCGGGTCTTGATTCGCTTGACGCTGCTG”, the binding signal is 5.05 z-score with GST-Ap-NF-kB RHD; 3.22 z-score in experiment [1]; 3.15 z-score in experiment [2]; 4.54 z-score in the experiment with GST-Co-NF-kB; 3.63 z-score with GST-Dm-Relish; 3.58 z-score with GST-Aq-NF-kB. The sequence further showed a binding signal with GST-Hu-p50 of 3.25 z-score.

As for “CCGATTAACATCAGGGGAATGTATGATGTTAATCGGGTCTTGATTCGCTTGACGCTGCTG”, the binding signal in the experiment with GST-Ap-NF-kB RHD is 6.02 z-score; in experiment [1] it was 7.74 z-score; in experiment [2], 8.56 z-score; in the experiment with GST-Co-NF-kB it was 6.26 z-score; with GST-Dm-Relish, 2.96 z-score; with GST-Aq-NF-kB, 5.58 z-score. Moreover, in the experiment with GST-Hu-p50, the binding signal is 5.69 z-score.

Regarding “CCGATTAACATCACCCGCCCCCCTGATGTTAATCGGGTCTTGATTCGCTTGACGCTGCTG”, the binding signal with GST-Ap-NF-kB RHD worked out at 4.08 z-score; in experiment [1], 4.08 z-score; in experiment [2], 2.95 z-score; with GST-Co-NF-kB it was 4.02 z-score; with GST-Dm-Relish, 4.78 z-score; in the experiment with GST-Aq-NF-kB, 4.22 z-score. This sequence displayed a binding signal with GST-Hu-p50 of 3.85 z-score.

Turning to “CCGATTAACATCAAATTCCCAGGTGATGTTAATCGGGTCTTGATTCGCTTGACGCTGCTG”, the binding signal with GST-Ap-NF-kB RHD came out at 2.43 z-score; in experiment [1] it was 3.11 z-score; in experiment [2], 3.64 z-score; with GST-Co-NF-kB it was 3.53 z-score; with GST-Dm-Relish it was 3.69 z-score; in the experiment with GST-Aq-NF-kB, 2.4 z-score. In the experiment with GST-Hu-p50, the binding signal was determined as 4.02 z-score.

In the case of “CCGATTAACATCAAATGTTCCCCTGATGTTAATCGGGTCTTGATTCGCTTGACGCTGCTG”, the binding signal with GST-Ap-NF-kB RHD came out at 5.58 z-score; in experiment [1], 6.77 z-score; in experiment [2] it was 7.62 z-score; with GST-Co-NF-kB it was 9.87 z-score; with GST-Dm-Relish it was 5.59 z-score; in the experiment with GST-Aq-NF-kB it was 6.21 z-score. For the same sequence, in the experiment with GST-Hu-p50, the binding signal worked out at 4.41 z-score.

Take “CCGATTAACATCAGGGATATACCTGATGTTAATCGGGTCTTGATTCGCTTGACGCTGCTG”: the binding signal turned out to be 3.17 z-score in the experiment with GST-Ap-NF-kB RHD; 3.3 z-score in experiment [1]; 1.91 z-score in experiment [2]; 1.14 z-score with GST-Co-NF-kB; 6.4 z-score with GST-Dm-Relish; 5.31 z-score with GST-Aq-NF-kB. Further, the binding signal with GST-Hu-p50 worked out at 1.99 z-score.

For the origin of these results see PMC5700166.
